PLK1 PBD block – PLK1 (human) polo-box domain binding inhibition; P53350; 2.8% of 360,000 active; Potency, µM, most hits filed as inhibitors; AID 720504; Plk1 PBD binding of FITC phosphopeptide, fluorescence polarization; note: series mostly up to about 57 µM; nearly all actives have a fitted effect of over 65% in size
G9a block – blocks human histone lysine methyltransferase G9a. Q96KQ7. G9a H3K9 monomethylation, AlphaScreen, 2 h. Potency, µM (titrated, usually from 102 µM), hits mostly inhibitors. 8.8% of 350,000 active; note: nearly all actives have a fitted effect of over 75% in size
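Using a bead-based AlphaScreen, monomethylated H3K9 product from 2 h room-temperature reactions (G9a 20 nM, peptide 500 nM, SAM 20 uM) was detected with 0.5 ug/mL rabbit anti-H3K9me1 antibody.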
BAZ2B block – blocks human BAZ2B; Q9UIF8; AlphaScreen BAZ2B-H3K14Ac peptide displacement; Potency, µM (doses to about 114 µM), most hits filed as inhibitors; 4.4% of 360,000 active; note: nearly all actives have a fitted effect of over 60% in size
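AlphaScreen displacement of biotin-H3(5-23)K14Ac peptide (50 nM final) from BAZ2B (50 nM final) in PBS pH 7.4, 0.01% Tween-20; complex preformed 30 min RT, then compounds (top 110 uM) 30 min RT, beads 20 min dark.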
JMJD2A Tudor inh – blocks the human JMJD2A Tudor domain; Potency, µM (titrated, usually from 114 µM), hits mostly inhibitors; AlphaScreen JMJD2A-Tudor / H3K4me3 peptide binding; 4.4% of 390,000 active; O75164; note: nearly all actives have a fitted effect of over 50% in size
VDR inh – blocks the human vitamin D receptor | P11473 | VDR-SRC2-3 peptide fluorescence polarization, 2 h | Potency, µM, actives largely listed as inhibitors | 0.93% of 400,000 active
Target sequence (P11473 whole entry, looked up): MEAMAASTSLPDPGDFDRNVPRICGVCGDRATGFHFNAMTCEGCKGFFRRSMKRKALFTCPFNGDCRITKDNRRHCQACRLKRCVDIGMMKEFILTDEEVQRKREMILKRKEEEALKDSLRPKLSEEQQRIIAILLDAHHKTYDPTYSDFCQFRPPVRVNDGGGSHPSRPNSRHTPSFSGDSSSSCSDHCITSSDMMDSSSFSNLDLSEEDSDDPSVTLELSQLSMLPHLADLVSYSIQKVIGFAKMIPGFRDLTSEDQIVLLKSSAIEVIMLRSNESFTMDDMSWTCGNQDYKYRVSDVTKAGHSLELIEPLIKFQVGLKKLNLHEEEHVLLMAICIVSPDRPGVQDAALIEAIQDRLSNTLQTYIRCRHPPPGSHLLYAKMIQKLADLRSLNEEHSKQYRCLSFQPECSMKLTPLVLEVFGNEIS
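Measured by FP: displacement of SRC2-3 coactivator peptide from VDR by library compounds, following a two-hour ambient incubation.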
HP1b chromo inh – inhibitors of HP1-beta chromodomain binding to methylated histone tails; AlphaScreen HP1-beta / biotin-H3K9me3 peptide binding; AID 540317; Potency, µM (highest dose often 114 µM), most hits filed as inhibitors; 0.56% of 390,000 active; note: nearly all actives have a fitted effect of over 70% in size
Target sequence (P83916 whole entry, looked up): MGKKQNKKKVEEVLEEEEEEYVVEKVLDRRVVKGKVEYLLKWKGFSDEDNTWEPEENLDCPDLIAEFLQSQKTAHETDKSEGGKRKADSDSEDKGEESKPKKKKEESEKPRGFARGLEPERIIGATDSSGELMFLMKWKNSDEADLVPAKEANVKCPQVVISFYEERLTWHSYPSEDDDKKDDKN
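HP1-beta protein (50 nM final) preincubated 30 min at room temperature with biotinylated H3(1-18)K9me3 peptide (50 nM) in PBS pH 7.4, 0.01% Tween-20, then compound added for 30 min. AlphaScreen streptavidin donor/nickel chelate acceptor beads (10 ug/mL final), 30 min dark, luminescence read.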
Numbers stand for hits; i = inactive; ? = inconclusive; nt = not tested or not shown; [ ] = remark or other dose. In the library only some 11% were active in any assay of this set; here they are far more common. Calls come from the whole dose curve; as a rule, active = well fitted curve in the direction sought with a large enough effect; inconclusive = small, poorly fitted or top-dose-only effect, or another doubt; inactive = no such curve, though single readings can be large; an effect the other way counts as inactive or inconclusive.

SMILES	PLK1 PBD block	G9a block	BAZ2B block	JMJD2A Tudor inh	VDR inh	HP1b chromo inh
OC(CNCCC1C=Nc2ccccc21)Cn1c2ccc(Cl)cc2c2cc(Cl)ccc21 (stereo not drawn)	i	?	40µM	40µM	i	?
COc1cccc2cc(-c3ccccc3)oc12	i	nt	nt	i	i	i
Nc1nc(CSC(=S)N2CCN(c3ccccc3)CC2)nc(Nc2ccc(F)cc2)n1	i	?	?	56.2µM	i	?
CC(C)c1ccccc1NC(=O)C1CN(S(=O)(=O)c2ccccc2)CCN1S(=O)(=O)c1ccccc1 (stereo not drawn)	i	i	i	i	?	i
CCOc1cccc2cc(C(=O)NCc3ccccc3)c(=N)oc12	i	i	i	i	i	i
Fc1cccc(NC(=S)N2CCN(c3ccccn3)CC2)c1	i	i	i	i	i	i
Cc1cccc(NC(=O)Nc2c(C)n(C)n(-c3ccccc3)c2=O)c1	24µM	i[0.501 µM]	i	?	?	i
CSc1ccc(CN2CCc3c([nH]c4ccccc34)C2)cc1	i	nt	?	3.2µM	i	?
NNC(=O)c1sc2cc(C(F)(F)F)cnc2c1-c1cccs1	i	i	i	i	?	i
O=C(CCC(=O)N(CC(=O)NC1CCCC1)c1ccccc1F)Nc1nccs1	i	i	i	i	i	i
Cc1ccc(C(=O)CSc2ccccn2)cc1	19µM	8.9µM	i	i	79µM	i
COc1ccc(-n2c(=O)c(-c3ccc(Cl)cc3)nc3cnc(N(C)C)nc32)cc1	nt	i[0.501 µM]	nt	nt	i	nt
CN(C)c1ccc(CC(=O)c2nc3ccccc3s2)cc1	?	?	40µM	18µM	i	?
COCCN(CC(=O)NCC1CCCO1)C(=O)CCC(=O)Nc1ccccn1 (stereo not drawn)	4.74µM	i	i	?	35.5µM	i
O=C(CN(C(=O)CNC(=O)c1ccco1)c1cccc(F)c1)NC1CCCCC1	i	i	i	i	i	i
O=[S+]([O-])(c1ccc2nsnc2c1)N1CCN([S+](=O)([O-])c2c(F)cccc2F)CC1	nt	nt	nt	i	nt	nt
COc1ccc(S(=O)(=O)N2CCOC2CNC(=O)C(=O)NCCCN2CCOCC2)cc1OC (stereo not drawn)	i	nt	nt	i	i	i
CCN1CCN(c2cc(C)c3cc(NC(=S)N4CCCC4)ccc3n2)CC1	i	?	i	i	i	i
CCc1ccc(NC(=O)CSC2=Nc3ccccc3C3=NC(CC(=O)NCc4ccc5c(c4)OCO5)C(=O)N23)cc1 (stereo not drawn)	nt	i	i	i	i	i
Cc1ccc(-n2ncc(C(=O)NCCCN3CCN(c4cccc(Cl)c4)CC3)c2-n2cccc2)cc1	nt	?	?	?	i	i
O=C(Cn1c(=O)sc2ccccc21)NCc1ccccn1	21.2µM	i	i	?	i	i
CC1(C)CC2(C)OC(=N)C1(C#N)C2(C#N)C#N (stereo not drawn)	i	56.2µM	i	i	i	i
O=C(O)/C=C/C(=O)Nc1ccc(Cc2ccc(NC(=O)/C=C/C(=O)O)cc2)cc1	?	44.7µM	i	i	i	i
Cc1ccc(-n2c(Cc3cccc4ccccc34)n[nH]c2=S)c(C)c1	i	?	i	i	i	i
CC(C)(C)C(=O)[C@H]1[C@H](c2ccccc2)[C@@]2(N=C(c3ccccc3)OC2=O)C2c3ccccc3C=NN21 (stereo partly drawn)	i	79µM	i	?	i	i
SMILES	PLK1 PBD block	G9a block	BAZ2B block	JMJD2A Tudor inh	VDR inh	HP1b chromo inh
C=CCNC(=S)NC(=O)c1csc([N+](=O)[O-])c1	i	25µM	i	i	?	i
Cc1cccc(C(=O)Nc2ccccc2C(=O)OCc2cc(=O)n3nc(C4CC4)sc3n2)c1	nt	i	i	i	i	i
Cc1cccc(Cc2c(C)nc3nc(SCC(=O)NCc4ccc(F)cc4)nn3c2C)c1	nt	i	i	i	i	i
COc1cccc(CNC(=O)CCC2CCCN(C(=O)c3cccnc3SC)C2)c1 (stereo not drawn)	i	i	i	39.8µM	i	i
O=C(c1ccc(CSc2nc3ccncc3n2Cc2cccc(F)c2)cc1)N1CCCCCC1	nt	i	i	i	i	i
Cc1cc(NC(=S)N(CCN2CCCCC2)Cc2ccco2)ccc1Cl	i	40µM	?	i	i	i
COc1cc(OC)c(NC(=O)c2noc3c2CSc2ccccc2-3)cc1Cl	nt	1.6µM	i	i	i	i
Nc1nc(-c2ccc(Cl)cc2)c(N=Nc2ccc(S(=O)(=O)N3CCOCC3)cc2)s1	i	?	7.1µM	?	i	?
O=C(O)c1ccc(S(=O)(=O)Nc2ccc(O)c(Sc3nc4ccccc4s3)c2)cc1	27µM	nt	?	89µM	i	i
COC(=O)c1cc(NC(=O)Cn2c(=O)oc3ccccc32)cc(C(=O)OC)c1	i	?	i	i	i	i
CCOC(=O)CC1=NN(c2ccccc2)C(=O)/C1=C\c1ccc(N(C)C)cc1	?	4.47µM	5.62µM	10µM	?	?
CCN(C(=O)c1c(C)cc(=O)oc1C)c1ccc2c(c1)OCO2	i	i	i	i	i	i
CCOc1ccc(C(c2nnnn2Cc2ccccc2)N2CCN(C(=O)c3ccco3)CC2)cc1 (stereo not drawn)	i	nt	nt	i	i	i
COCCn1c(SCC(=O)c2ccc(F)cc2)nnc1C(C)C	?	?	i	44.7µM	i	i
Clc1ccccc1C1=CC(c2ccco2)n2ncnc2N1 (stereo not drawn)	i	35µM	i	i	i	i
N=C(N)N1Cc2ccccc2C(O)C1 (stereo not drawn)	nt	nt	nt	nt	i	nt
CC(C)(C)C(=O)Nc1ccc(N=Nc2ccccc2)cc1	i	i	i	i	i	i
Nc1nc(-c2ccc(Br)cc2)cs1	i	?	50.1µM	79.4µM	i	i
Cc1noc(C)c1S(=O)(=O)N(CC(=O)NCCc1ccc(Cl)cc1)c1ccc(C(C)C)cc1	nt	1µM	nt	i	i	i
CN(C)c1ccc(-c2nnn(CC(=O)Nc3ccccc3N3CCOCC3)n2)cc1	i	50.1µM	?	?	i	i
Cc1cccc(N=C2NC(=O)/C(=C/c3cccn3C)S2)c1	i	nt	40µM	?	i	i
Cc1nnc(SCC(=O)NCc2ccc3c(c2)OCO3)[nH]c1=O	i	50µM	i	i	i	i
CC(C)c1ccc(NC2CCCN(C(=O)CCc3cn[nH]c3)C2)cc1 (stereo not drawn)	i	?	i	i	i	i
CC(C)(C)c1ccc(C2=NC(C)(C)N(CC(=O)Nc3ccc(F)c(F)c3)C2=O)cc1	nt	i	i	i	i	i
CCCCCCCn1c2c(c(=N)c3c1CCC3)CCCC2	i	45µM	?	i	i	i
Cc1sc(NC(=O)C2CSC3(C)CCC(=O)N23)nc1-c1ccccc1 (stereo not drawn)	i	50µM	?	i	i	i
CCOC(=O)c1sc(Nc2nc3c(OC)cccc3s2)nc1C	nt	i	i	nt	nt	nt

Screening results: PubChem BioAssay, National Center for Advancing Translational Sciences (NCATS)
